# Measurements reported in PubChem BioAssay (NCI).
# The panel holds about 79,000 compounds, 15% with a hit somewhere; the sample as a whole holds those more often. Values without a mark were called inactive. The source made the active and inactive calls. Cut-off read from the data, not from the text of the source: active = growth inhibition above about 70%; inactive = the rest.
# What was measured:
# [1] = NCI Yeast Anticancer Drug Screen. Data for the rad50 strain (AID 155);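 note: 0% = growth of vehicle-only cultures of the same strain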; conditions: S. cerevisiae rad50 strain growth inhibition; at 50.0 µM; stronger effect = higher value
# Method in brief: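 Yeast carrying a defined DNA repair defect were exposed to test compounds, and growth was compared with vehicle-treated controls to give percent inhibition.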
# [2] = NCI Yeast Anticancer Drug Screen. Data for the mec2-1 strain (AID 157); conditions: S. cerevisiae mec2-1 strain, at 50.0 µM, stronger effect = higher value
# Method in brief: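 Mutant yeast (mec2-1) grown with compound; growth inhibition relative to vehicle control reported.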
# [3] = NCI Yeast Anticancer Drug Screen. Data for the sgs1 mgt1 strain (AID 161);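 note: 0% = growth of cultures given vehicle only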; conditions: S. cerevisiae sgs1 mgt1 strain, at 50.0 µM, stronger effect = higher value
# Method in brief: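 Growth of a repair-deficient yeast mutant was monitored after compound treatment and expressed as inhibition relative to vehicle-treated cultures.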
# [4] = NCI Yeast Anticancer Drug Screen. Data for the cln2 rad14 strain (AID 165);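 note: 0% = growth equal to vehicle treated cultures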; conditions: S. cerevisiae cln2 rad14 strain, at 50.0 µM, stronger effect = higher value
# Method in brief: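 Readout is yeast growth inhibition versus vehicle-treated controls, using a strain with cln2 and rad14 alterations exposed to compound.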
# [5] = NCI Yeast Anticancer Drug Screen. Data for the bub3 strain (AID 167); conditions: S. cerevisiae bub3 mutant strain, at 50.0 µM, stronger effect = higher value
# Method in brief: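 Compounds were applied to a genetically altered yeast strain carrying a cell-cycle control defect. Growth inhibition was scored against vehicle-treated controls.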
# [6] = NCI Yeast Anticancer Drug Screen. Data for the mlh1 rad18 strain (AID 175); conditions: S. cerevisiae mlh1 rad18 strain growth inhibition; at 50.0 µM; stronger effect = higher value
# Method in brief: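 Genetically defined yeast (DNA repair-deficient) exposed to compounds; growth inhibition determined relative to vehicle.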
SMILES,growth inhibition [1],growth inhibition [2] [%],growth inhibition [3] [%],growth inhibition [4] [%],growth inhibition [5] [%],growth inhibition [6]
Cc1cc(OCc2nnc3n2S(=O)(=O)c2ccccc2N3C)ccc1Cl,49.4%,2,-21.8,-0.75,-30.4,-22.4%
Cc1ccc(C(C)(O)C2CC2)cc1 (stereo unspecified),-11.4%,-33.8,-18.4,18.6,-35.8,18.1%
Nc1ncc[nH]c1=O,-16.1%,-4.1,1.25,-4.1,2.9,-20.2%
O=C1CN(C=C(C(=O)c2ccccc2)C(=O)c2ccccc2)C(=S)N1,-61.5%,-31.7,-19.2,-39,-8.2,-30.4%
Cc1ccc(NCCN)c2c(=O)c3cc(O)ccc3sc12,86% (active),32.3,40.4,25.1,9.65,86.7% (active)
N#Cc1nnc2cc(-c3ccccc3)nn2c1-c1cccs1,0.6%,-8.6,15.8,21.1,4.1,6.35%
NC(=O)Cn1c(=O)[nH]c(=O)c2[nH]cnc21,-16.9%,-2.1,-10.3,5.4,-0.4,6.85%
O=C(NCCO)C(=O)NCCO,5.25%,-13.3,5.7,-9.35,-2.55,17.6%
C=C1C(=O)O[C@H]2C1[C@H](OC(=O)/C(C)=C\COC(C)=O)C[C@]1(CO1)[C@@H]1[C@H](O)[C@H]3O[C@@]3(C)[C@@H]12 (stereo partly specified),-5.95%,-26.4,-13,-1,-52,-2.05%
Cc1ccc(S(=O)(=O)Nc2ccccc2C(=O)c2ccc(C)c(C)c2)cc1,4.1%,-7.15,-9.9,-41,-40.9,23.9%
O=C(O)c1ccccc1SC(Sc1ccccc1C(=O)O)c1ccccc1,-11.8%,-10.7,-2.35,-7.85,12.1,10.6%
Cc1nc(Cl)c(Cl)c(Cl)n1,5%,-7.9,-0.6,5.55,-4,-5.2%
CCCCC1(C=O)NC(=O)N(C)C1=O (stereo unspecified),5%,2.35,-10.8,5.6,7.2,-9.35%
O=c1[nH]c(=O)n(C2OC(CO)C(O)C2O)cc1Oc1ccccc1 (stereo unspecified),7.8%,2.9,4.2,12.4,-0.4,-13.8%
COc1ccccc1C(=O)N/N=C/c1ccncc1,-2.85%,24.5,5.7,-5.7,20.2,9.8%
CC1=NN(c2ccc(S(=O)(=O)O)cc2)C(=O)C1N=Nc1ccc(C)c(S(=O)(=O)Nc2ccccc2)c1 (stereo unspecified),5.95%,-17.9,8,15,5.45,10.8%
COC(=O)CNC(=O)C(Cc1ccccc1)NC(=O)OCc1ccccc1 (stereo unspecified),-4.95%,-3.75,-1.55,1.9,15.8,-3.3%
N#CC1(C(N)=O)OC1c1ccccc1Cl (stereo unspecified),-3.1%,-18.1,1.3,-37.3,-7.1,-16.9%
Brc1ccc(C(c2ccc(Br)cc2)C(Br)(Br)Br)cc1,2.8%,3.75,1.9,-12.9,1.5,8.2%
COc1ccc(OC)c(NC(=O)SC(C)C)c1,-5.3%,-21.8,-9.45,0.15,18.2,-3.65%
CCCCCCCCCCCCCCCCn1cnc2c(=S)nc[nH]c21,-22.1%,-5.25,-19.1,-4.75,0.5,-6.9%
